Inconclusive results are not listed. A call without a number means that no potency is given here. Active and inactive are the calls of the source. Calls come from the whole dose curve; as a rule, active = well fitted cell-killing curve with a large enough effect; inconclusive = small, poorly fitted or top-dose-only effect; inactive = no such curve, though single readings can be large or run the other way.
How the values were obtained:
[1] = qHTS of pediatric cancer cell lines to identify multiple opportunities for drug repurposing: Primary screen for Rh30 cells (AID 1347107); note: nearly all actives have a fitted effect of over 75% in size
In short: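 Cells (500-1,000/well) in growth media were settled 5 h at 37 degrees C, then given compounds for 48 h. Viability was read as CellTiter-Glo luminescence. Primary runs used MIPE at 11 points (0.78 nM-46 µM) and NPC at 8 points (0.59 nM-46 µM); follow-ups used 11 points.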

[2] = qHTS of pediatric cancer cell lines to identify multiple opportunities for drug repurposing: Primary screen for Rh41 cells (AID 1347108);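 note: luminescence drop marks cytotoxic hits; nearly all actives have a fitted effect of over 70% in size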
In short: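 500-1,000 cells/well; 5 h pre-incubation 37 °C/5% CO2; compound pinned; 48 h; CellTiter-Glo, 15 min RT; luminescence. MIPE 11-pt from 0.78 nM, NPC 8-pt from 0.59 nM final. Bortezomib 2.3 µM final as positive control.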
Note: series mostly up to about 46 µM.

SMILES | Potency [1] | Potency [2]
CCCCC(CC)COC(=O)c1ccc(N(C)C)cc1 (configuration not stated) | inactive | inactive
CCCCCCCCCCCCCC(=O)OC(C)C | inactive | inactive
O=[N+]([O-])c1cccc(S(=O)(=O)NCCNS(=O)(=O)c2cccc([N+](=O)[O-])c2)c1 | inactive | inactive
CCCCN1C[C@H](O)[C@@H](O)[C@H](O)[C@H]1CO | inactive | inactive
CCOCCn1c(N2CCCN(C)CC2)nc2ccccc21 | inactive | inactive
NS(=O)(=O)c1cc(C(=O)O)cc(N2CCCC2)c1Oc1ccccc1 | inactive | inactive
NC(=O)n1c(O)c(C(=O)c2cccs2)c2cc(Cl)ccc21 | inactive | inactive
CC(=O)O[C@]1(C(C)=O)CC[C@H]2[C@@H]3C=C(C)C4=CC(=O)CC[C@]4(C)[C@H]3CC[C@@]21C | inactive | inactive
CCOc1ccc(NC(C)=O)cc1 | inactive | inactive
OCCOCCN1CCN(C2=Nc3ccccc3Sc3ccccc32)CC1 | inactive | inactive
COc1cc(C(=O)N2CCCCCCC2)cc(OC)c1OC | inactive | inactive
CC1(COc2ccc(CC3SC(=O)NC3=O)cc2)CCCCC1 (configuration not stated) | inactive | inactive
CC(C)NCC(O)c1ccc2ccccc2c1 (configuration not stated) | inactive | inactive
CCOC(=O)[C@H](CCc1ccccc1)N[C@@H](C)C(=O)N1[C@H](C(=O)O)C[C@@H]2CCC[C@@H]21 | inactive | inactive
COc1cc(NS(=O)(=O)c2ccc(N)cc2)ncn1 | inactive | inactive
Cc1ccccc1OCC(O)CO (configuration not stated) | inactive | inactive
CCN(CC)CCOc1ccccc1C(=O)CCc1ccccc1 | inactive | inactive
NS(=O)(=O)c1ccc(Cl)c(S(N)(=O)=O)c1 | inactive | inactive
CC(C)(C)NC[C@H](O)COc1nsnc1N1CCOCC1 | inactive | inactive
O=C(O)C1(C(=O)O)CCC1.[NH2-].[NH2-].[Pt+2] | inactive | inactive
CC(C)(C)NCC(O)COc1cccc2c1C[C@H](O)[C@H](O)C2 (some centres not stated) | inactive | inactive
CN(C)CCOC(=O)C(c1ccccc1)C1(O)CCCC1 (configuration not stated) | inactive | inactive
CCCCCCCCCCCCCCC[C@H](O)[C@@H](N)CO | inactive | inactive
COc1cc([C@H]2Oc3cc([C@H]4Oc5cc(O)cc(O)c5C(=O)[C@@H]4O)ccc3O[C@@H]2CO)ccc1O | inactive | inactive
c1ccc(CC2=NCCN2)cc1 | inactive | inactive
C[N+]1(C)CCC(=C(c2ccccc2)c2ccccc2)CC1 | inactive | inactive

SMILES | Potency [1] | Potency [2]
Cc1cn([C@H]2C[C@H](F)[C@@H](CO)O2)c(=O)[nH]c1=O | inactive | inactive
CCc1oc2ccccc2c1C(=O)c1cc(Br)c(O)c(Br)c1 | inactive | inactive
O=C(O)CCc1nc2ccccc2[nH]1 | inactive | inactive
OC(C#CCN1CCCC1)(c1ccccc1)c1ccccc1 | inactive | inactive
CC(C)Nc1cccnc1N1CCN(C(=O)c2cc3cc(NS(C)(=O)=O)ccc3[nH]2)CC1 | inactive | inactive
CCC1NC(=O)c2cc(S(N)(=O)=O)c(Cl)cc2N1 (configuration not stated) | inactive | inactive
NS(=O)(=O)c1cc2c(cc1Cl)NC(CC1CCCC1)NS2(=O)=O (configuration not stated) | inactive | inactive
CCN1CCN(C(=O)N[C@@H](C(=O)N[C@@H]2C(=O)N3C(C(=O)O)=C(CSc4nnnn4C)CS[C@H]23)c2ccc(O)cc2)C(=O)C1=O | inactive | inactive
OCc1ccccn1 | inactive | inactive
CC[C@H](c1ccc(O)cc1)[C@@H](CC)c1ccc(O)cc1 | inactive | inactive
NS(=O)(=O)Cc1noc2ccccc12 | inactive | inactive
N/C(=N\N=C\c1ccc(Cl)cc1)N/N=C/c1ccc(Cl)cc1 | inactive | inactive
C#C[C@]1(O)CC[C@H]2[C@@H]3[C@H](C)CC4=C(CCC(=O)C4)[C@H]3CC[C@@]21C | inactive | inactive
Cc1cc(CC(=O)O)c(C)n1-c1ccc(Cl)cc1 | inactive | inactive
CCc1cc(Cl)c(OC)c(C(=O)NC[C@@H]2CCCN2CC)c1O | inactive | inactive
Cc1ccc(S(=O)(=O)NC(=O)NC2CCCC2)cc1 | inactive | inactive
CC1(C)OC[C@@H]2O[C@@]3(C(=O)O)OC(C)(C)O[C@H]3[C@@H]2O1 | inactive | inactive
CCc1ccc(C(=O)C(C)CN2CCCCC2)cc1 (configuration not stated) | inactive | inactive
CC(C)=CCOc1ccc(/C=C/C(=O)c2ccc(OCC=C(C)C)cc2OCC(=O)O)cc1 | inactive | inactive
OC1C(O)C(O)C(O)C(O)C1O (configuration not stated) | inactive | inactive
COc1ccc2c(c1)c1c3n2CCN(C)C3=NCC1 | inactive | inactive
NCCNC(=O)c1ccc(Cl)cn1 | inactive | inactive
C=CCN1CCc2nc(N)sc2CC1 | inactive | inactive
O=C(c1ccc(F)cc1)C1CCN(CCn2c(=S)[nH]c3ccccc3c2=O)CC1 | inactive | inactive
CN(CCCN1c2ccccc2CCc2ccccc21)CC(=O)c1ccc(Cl)cc1 | inactive | inactive
CC1=C(C(=O)O)N2C(=O)[C@@H](NC(=O)[C@H](N)c3ccccc3)[C@H]2SC1 | inactive | inactive

SMILES | Potency [1] | Potency [2]
COC(=O)C(c1ccccc1Cl)N1CCc2sccc2C1 (configuration not stated) | inactive | inactive
CC(=O)O[C@H]1C[C@@H]2CC[C@@H]3[C@H](CC[C@@]4(C)[C@H]3C[C@H]([N+]3(C)CCCCC3)[C@@H]4OC(C)=O)[C@@]2(C)C[C@@H]1N1CCCCC1 | inactive | inactive
C#C[C@]1(O)CC[C@H]2[C@@H]3CCC4=Cc5oncc5C[C@]4(C)[C@H]3CC[C@@]21C | inactive | inactive
CC(O)Cn1cnc2c1c(=O)n(C)c(=O)n2C (configuration not stated) | inactive | inactive
CCCN(CCc1cccs1)[C@H]1CCc2c(O)cccc2C1 | inactive | inactive
CC(C)[N+](C)(C)CC(O)COc1cccc2ccccc12 (configuration not stated) | inactive | inactive
C=C1c2cccc(O)c2C(O)=C2C(=O)[C@]3(O)C(O)=C(C(N)=O)C(=O)[C@@H](N(C)C)[C@@H]3[C@@H](O)[C@H]12 | inactive | inactive
CCOC(=O)C(C#N)=C(c1ccccc1)c1ccccc1 | inactive | inactive
Nc1nc(N)c(-c2ccccc2)s1 | inactive | inactive
CCC1Nc2cc(Cl)c(S(N)(=O)=O)cc2S(=O)(=O)N1 (configuration not stated) | inactive | inactive
C#C[C@]1(O)CC[C@H]2[C@@H]3CCC4=CC(=O)CC[C@@H]4[C@H]3CC[C@@]21CC | inactive | inactive
O=C(Nc1ccc([N+](=O)[O-])cc1)Nc1ccc([N+](=O)[O-])cc1 | inactive | inactive
CN(Cc1ccc(C(C)(C)C)cc1)Cc1cccc2ccccc12 | inactive | inactive
CC(=O)Oc1ccc(C)cc1 | inactive | inactive
O=C(O)P(=O)(O)O | inactive | inactive
CCCCCCCCOc1ccc(C(=O)c2ccccc2)c(O)c1 | inactive | inactive
COc1ccccc1N1CCN(CCCCNC(=O)c2ccc(-c3ccc(C(C)=O)cc3)cc2)CC1 | inactive | inactive
C[N+]1(CC2COC(c3ccccc3)(C3CCCCC3)O2)CCCCC1 (configuration not stated) | inactive | inactive
c1ccc(-c2nc[nH]c2-c2ccccc2)cc1 | inactive | inactive
CC(C)(Cc1c[nH]c2ccccc12)NCC(O)COc1ccccc1C#N (configuration not stated) | inactive | inactive
C/C=C/c1ccc(O)c(OC)c1 | inactive | inactive
CN(C)CCC[C@@]1(c2ccc(F)cc2)OCc2cc(C#N)ccc21 | inactive | inactive
Nc1ccc(C(=O)NCC(=O)O)cc1 | inactive | inactive
Cc1c(-c2ccccc2)oc2c(C(=O)OCCN3CCCCC3)cccc2c1=O | inactive | inactive

Reference: PubChem BioAssay (NCATS)
